In PubChem BioAssay AID2014 (Sanford-Burnham Center for Chemical Genomics, 2009) one finds inhibition data, which are given here for 48 compounds.

SMILES strings stand for the structures. The whole screen tested about 290,000 compounds, of which about 3,000 (1%) were called active. How the calls were made is not given here. The sample as a whole holds a higher share of actives than the screen did.

The target in this assay is Polyadenylate-binding protein 1 (Homo sapiens) (UniProt P11940). As to the kind of experiment: PABP poly(A) RNA binding inhibitors, primary screen, biochemical, fluorescence polarization, uHTS (AID 2014).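 Further: calls also rest on retests at 20 µM and on dose response follow-up.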 Particulars: stronger effect = higher value. (In general: Polarisation of emitted light reports the rotation of a fluorescent probe.)
Chain of Polyadenylate-binding protein 1 (Homo sapiens) (P11940 whole entry, looked up): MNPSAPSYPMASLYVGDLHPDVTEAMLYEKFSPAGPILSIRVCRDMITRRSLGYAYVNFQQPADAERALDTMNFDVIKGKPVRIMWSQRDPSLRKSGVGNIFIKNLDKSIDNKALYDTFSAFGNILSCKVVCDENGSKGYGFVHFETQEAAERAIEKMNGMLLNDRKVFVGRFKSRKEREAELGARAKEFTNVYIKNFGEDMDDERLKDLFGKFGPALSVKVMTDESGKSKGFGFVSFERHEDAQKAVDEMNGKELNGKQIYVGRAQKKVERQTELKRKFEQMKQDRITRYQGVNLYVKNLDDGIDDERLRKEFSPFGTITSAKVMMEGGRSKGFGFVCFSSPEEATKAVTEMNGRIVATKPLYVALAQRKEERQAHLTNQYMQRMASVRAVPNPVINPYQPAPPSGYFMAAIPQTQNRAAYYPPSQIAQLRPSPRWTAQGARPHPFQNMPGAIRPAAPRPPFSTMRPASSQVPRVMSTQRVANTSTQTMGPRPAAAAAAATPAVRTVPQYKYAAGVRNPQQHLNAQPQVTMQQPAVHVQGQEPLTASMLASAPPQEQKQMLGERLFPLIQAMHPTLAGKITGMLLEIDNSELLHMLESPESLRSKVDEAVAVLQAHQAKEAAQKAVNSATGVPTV

By inhibition is commonly meant the change of the read-out against control, counted positive when it falls. `CNc1nc(-c2ccccc2)cc(-c2ccccc2)n1`: the inhibition (at 35 µM) is 4.7% (inactive).

Take `COc1ccc(-n2c(-c3ccc(OC)c(OC)c3)n[nH]c2=S)cc1`: the inhibition (at 35 µM) is 4.9% (inactive).

With `CCOc1ccc(Br)cc1S(=O)(=O)N1CCC(C(=O)O)CC1`, under “at 35 µM”, the inhibition was -2.2% (inactive).

As to `CCN(CC)c1ccc(/C=N/Nc2nc(C)cc(=O)[nH]2)cc1`, under “at 35 µM”, the inhibition is -2.5% (inactive).

In the case of `Cc1cc(C)c2c(-c3ccc(F)cc3)c(C#N)c(=O)n(C)c2n1`, the inhibition (at 35 µM) is -5.1% (inactive).

`CS(=O)(=O)C1=NN2C(=N)/C(=C\c3ccc(OCCOc4ccccc4)cc3)C(=O)N=C2S1`: the inhibition (at 35 µM) was 16.8% (inactive).

With `CN(C(=O)COC(=O)c1cc(-c2ccco2)nc2ccccc12)C1CCS(=O)(=O)C1` (configuration not stated), the inhibition (at 35 µM) was 77.7% (active).

Turning to `COc1ccc(CNC(=O)C(=O)NCC2OCCN2C(=O)c2ccc(OC)cc2)cc1` (configuration not stated), the inhibition (at 35 µM) is -1% (inactive).

Take `O=C(CN1CCCC1)N1CCN(c2ccccc2)CC1`: under “at 35 µM”, the inhibition was 0.4% (inactive).

As for `COc1cc(NC(=O)c2ccc(-c3csc(C)n3)cc2)c(OC)cc1Cl`, the inhibition (at 35 µM) is 7.9% (inactive).

With `CN(C(=O)c1cccc(OC2CCN(S(=O)(=O)N(C)C)CC2)c1)C1CCOC1` (configuration not stated), where the note is “at 35 µM”, the inhibition is 17.8% (inactive).

On to `Cc1ccc(C)c(C(C)NC(=O)C2CCCO2)c1` (configuration not stated), for which, under “at 35 µM”, the inhibition is 102% (active).

Regarding `COc1cccc(CC(=O)Nc2nc(-c3ccc(OC)c(OC)c3)cs2)c1`, the inhibition (at 35 µM) is 3.9% (inactive).

For `CC(C)c1ccc(Cc2nnc(NCCCO)[nH]c2=O)cc1`, the inhibition (at 35 µM) is 3.4% (inactive).

On to `CCOc1ccccc1NC(=O)Cc1cccs1`, for which the inhibition (at 35 µM) is 4.2% (inactive).

Regarding `Cc1ccc(N2NC(=O)/C(=C/C=C/c3ccco3)C2=O)cc1C`, the inhibition (at 35 µM) is 12.2% (inactive).

`CCC(C)Cn1c(O)cc2nn(-c3nc4ccccc4s3)c(=O)c-2c1C` (configuration not stated): the inhibition (at 35 µM) was 68.7% (active).

Regarding `O=C1CCC(C(=O)N2CCCCO2)CN1Cc1cccc(C(F)(F)F)c1` (configuration not stated), the inhibition (at 35 µM) was 4.6% (inactive).

On to `Cc1nn(Cc2ccccc2)c2c1C(c1ccccc1)C(C#N)=C(N)O2` (configuration not stated), for which the inhibition (at 35 µM) is 5.6% (inactive).

Take `N#CC1=C(N)Oc2c(sc3ccccc23)C1c1ccco1` (configuration not stated): the inhibition (at 35 µM) was 86.3% (active).

Consider `CC(C)Cc1nnc(NC(=O)CCc2ccccc2)s1`, for which the inhibition (at 35 µM) was -7.4% (inactive).

Regarding `Clc1ccc(CN2CCCCCC2)cc1Cl`, the inhibition (at 35 µM) was 17.8% (inactive).

On to `COc1ccc(C(=O)NCCSc2ccccc2C)cc1`, for which the inhibition (at 35 µM) was 1.1% (inactive).

For the compound `C[n+]1ccc(C(=O)NCc2ccccc2)cc1`, the inhibition (at 35 µM) was 64.2% (active) and the inhibition (confirmation repeats, at 20 µM) amounted to 92.7%.

`Cc1cc(F)ccc1S(=O)(=O)N1CCCOC1CNC(=O)C(=O)NCCC1=CCCCC1` (configuration not stated): the inhibition (at 35 µM) is 0.9% (inactive).

Take `CN=C1S/C(=C\c2ccc(Sc3ccc(Cl)cc3)o2)C(=O)N1C`: where the note is “at 35 µM”, the inhibition is -5.7% (inactive).

As to `O=C(N/N=C/c1cccc([N+](=O)[O-])c1)c1ccncc1`, under “at 35 µM”, the inhibition is -0.6% (inactive).

`Cc1cc(O)c(C(=O)/C=C/c2c(F)c(F)c(F)c(F)c2F)c(=O)o1`: the inhibition (at 35 µM) is -2.1% (inactive).

For `O=C(CN(c1ccc2c(c1)OCCO2)S(=O)(=O)c1ccccc1)Nc1ccc2c(c1)OCO2`, the inhibition (at 35 µM) is -3.5% (inactive).

With `CN1/C(=C\C(=O)c2oc3ccccc3c2N)C(C)(C)c2ccccc21`, the inhibition (at 35 µM) was 15.4% (inactive).

For the compound `CC(C)c1ccc(S(=O)(=O)N2CCC3(CC2)OCCO3)cc1`, the inhibition (at 35 µM) is -6.1% (inactive).

`S=C(NCc1ccc2c(c1)OCO2)NCc1ccco1`: the inhibition (at 35 µM) was 2.5% (inactive).

Regarding `O=C(CCc1c[nH]c2ccccc12)NCCOc1ccccc1`, the inhibition (at 35 µM) is 3.3% (inactive).

On to `CCSc1nnc(NC(=O)c2ccc(C)cc2)s1`, for which the inhibition (at 35 µM) is -4.4% (inactive).

Turning to `O=C(N/N=C/c1ccc(OCc2ccccc2)cc1)c1ccc(O)cc1`, the inhibition (at 35 µM) is -15.7% (inactive).

As to `COc1cccc(NC(=O)N2CCCC2C(=O)NC2CCCCC2)c1` (configuration not stated), the inhibition (at 35 µM) is -0.6% (inactive).

As for `O=C(NCc1ccccn1)c1ccc2nc(-c3ccco3)c(-c3ccco3)nc2c1`, the inhibition (at 35 µM) is 77.7% (active).

With `O=C(NCc1cccc(C(F)(F)F)c1)c1cccc(S(=O)(=O)N2CCN(Cc3ccccc3)CC2)c1`, the inhibition (at 35 µM) was -3.2% (inactive).

With `COc1ccc2[nH]c(=O)c(-c3noc(-c4ccc(F)cc4)n3)cc2c1`, the inhibition (at 35 µM) is 1.1% (inactive).

Take `Cc1nnc(NC(=O)/C=C/c2ccco2)s1`: the inhibition (at 35 µM) was -3.5% (inactive) and the inhibition (confirmation repeats, at 20 µM) worked out at 8.4%.

For `Cc1onc(C(=O)Nc2ccc3c(c2)OCO3)c1[N+](=O)[O-]`, the inhibition (at 35 µM) is 1.4% (inactive).

Take `CC(=O)Nc1ccc(NC(=O)CN2C(=O)COc3ccc(S(=O)(=O)N4CCCCC4)cc32)cc1`: the inhibition (at 35 µM) was 0% (inactive).

With `Oc1ccc(C2Nc3cccc4cccc(c34)N2)cc1`, for the setting “at 35 µM”, the inhibition was 69.2% (active).

As for `NS(=O)(=O)c1ccc(NC(=S)N2CCCC2)cc1`, the inhibition is 28.2% (active) (at 35 µM) and 50.5% (confirmation repeats, at 20 µM).

With `Cc1ccc(N2CCN(C(=O)c3cccs3)CC2)c(C)c1`, where the note is “at 35 µM”, the inhibition is 3.2% (inactive).

Take `COc1cccc(NC(=O)CSc2nnc(Cc3ccc(OC)c(OC)c3)o2)c1`: the inhibition (at 35 µM) was 14.4% (inactive).

As for `O=S(=O)(c1ccc(Br)cc1)N1CCC(c2nc3ccccc3[nH]2)CC1`, for the setting “at 35 µM”, the inhibition is 3.9% (inactive).

For the compound `Brc1ccc(CSc2ccc(-c3ccco3)nn2)cc1`, the inhibition is, setting by setting: (at 35 µM) -6.1% (inactive); (confirmation repeats, at 20 µM) 5.9%.
